The structures appear in SMILES notation. Values joined by “and” are separate entries in the source; they are usually repeats but may differ in a detail not shown here. Identical values can stand only once. Active and inactive are the calls of the source. The calls were made as follows: active = hit-call score of the fitted dose curve at least 0.9, where 1 is the maximum; inactive = score below 0.9.

Read-out in the experiment: Monocyte Chemoattractant Protein-1 (MCP1), CCL2 (gene 6347)
In words: BSK_4H_MCP1: BioMAP Diversity Plus: 4H Assay for Monocyte Chemoattractant Protein-1 (MCP1) Biomarker Activity (AID 2283018). Particulars: primary human endothelial cells (HUVEC); actives raise or lower the signal. On the procedure:
BSK_4H is a cell-based, multiplexed-readout assay that uses umbilical vein endothelium, a human vascular primary cell, with measurements taken at 24 hours after chemical dosing in a 96-well plate.BSK_4H_MCP1 is an assay component measured in the BSK_4H assay. It measures MCP-1 antibody related to regulation of gene expression using ELISA technology.Data from the assay component BSK_4H_MCP1 was analyzed into 1 assay endpoint. This assay endpoint, BSK_4H_MCP1, was analyzed with bidirectional fitting relative to DMSO as the negative control and baseline of activity. Using a type of binding reporter, gain or loss-of-signal activity can be used to understand changes in the signaling as they relate to the gene CCL2. Furthermore, this assay endpoint can be referred to as a primary readout, because this assay has produced multiple assay endpoints where this one serves a signaling function. To generalize the intended target to other relatable targets, this assay endpoint is annotated to the cytokine intended target family, where the subfamily is chemotactic factor.
The levels of cell surface (or secreted, indicated by the prefix "s") biomarker endpoints were measured by ELISA. Overt cytotoxicity to cells in confluent adherent cultures (all systems other than the BT system) was assessed by measuring total protein levels using sulforhodamine B (SRB) staining in parallel cultures at the time of biomarker measurements, indicated as SRB endpoints. For proliferation assays for adherent cell types, individual cell types are cultured at sub-confluence and relative cell numbers quantified by SRB staining at time points optimized for each system (48 h: 3C and CASM3C systems; 72 h: BT and HDF3CGF systems; 96 h: SAg system). SRB was performed by staining cells with 0.1% SRB after fixation with 10% TCA and reading wells at 560 nm.Viability and proliferation of PBMC (T cells) was quantified by Alamar Blue reduction for the SAg and BT systems. For PBMC viability (referred to as PBMC Cytotoxicity within the assay endpoint names), cells were plated (75,000/well in a 96-well plate) and then chemical samples added for 1 h before addition of activators, SEB and TSST-1 (20 ng/mL final concentration each). Cells were incubated for 90 h. Then, Alamar Blue (20 uL/well) (Invitrogen, Cat DAL1100) was added for 6 h, and the plates were read with a fluorescence microplate reader at 546/580 nm (excitation/emission). For PBMC proliferation, cells were plated and activated as above but incubated for only 16 h prior to addition of Alamar Blue. Plates were read after 6 h.
As to `C=CC=CC=CCCCCC`, the result was inactive. Broadly, the AC50 is the concentration at which the activity in the assay is half-maximal. On to `O=C(Cl)c1cc(C(=O)Cl)cc(C(=O)Cl)c1`, for which the AC50 is 12.8 µM (active).

Take `S=C(NC1CCCCC1)NC1CCCCC1`: the result was inactive. Regarding `c1ccc(-c2ccccn2)nc1`, the AC50 was 20 µM (active). Regarding `O=C(Nc1ccccc1SSc1ccccc1NC(=O)c1ccccc1)c1ccccc1`, the AC50 was 9.13 µM (active). Same read-out and setting: the value for `C#CC1(O)CC[C@H]2[C@@H]3CCC4=CCCC[C@@H]4[C@H]3CC[C@@]21C` (stereo partly specified) was 9.46 µM (active). For `c1ccc2c(c1)ccc1cc3c(ccc4ccccc43)cc12`, the outcome was inactive. On to `Nc1ccc(N)c(Cl)c1`, for which the AC50 is 26.1 µM (active) and 14.6 µM (active). As for `CCCCNc1ccc(NCCCC)c2c1C(=O)c1ccccc1C2=O`, the AC50 was 0.00419 µM (active). Consider `CCCCC(CC)COC(=O)c1ccccc1O` (stereo unspecified), for which the AC50 is 16.2 µM (active).

On to `O=c1c2ccccc2oc2ccccc12`, for which the result was inactive. For the molecule `CO[Si](OC)(OC)c1ccccc1`, the outcome was inactive. Same read-out and setting: the value for `CC1OC1C1CCC2(C)OC2C1` (stereo unspecified) was “inactive”.

`c1ccc2c(c1)ccc1ncccc12`: the result was inactive. In the case of `COc1ccc2nc(N)sc2c1`, the outcome was inactive. As for `CCCCCCCCCCCCCCCC[N+](C)(C)CC`, the AC50 is 0.845 µM (active). Still for that read-out and setting: the value for `CC(C)(c1cc(Br)c(OCCO)c(Br)c1)c1cc(Br)c(OCCO)c(Br)c1` was 5.24 µM (active); that for `C=CCOc1c(Br)cc(Br)cc1Br` was 20 µM (active). For the molecule `COCc1c(C(C)C)nc(C(C)C)c(/C=C/[C@@H](O)C[C@@H](O)CC(=O)O)c1-c1ccc(F)cc1`, the AC50 was 0.00777 µM (active). Turning to `CCCCC/C=C\C/C=C\CCCCCCCC(=O)OC`, the outcome was inactive. On the same count and under the same terms, the value for `O=Nc1ccc(O)cc1` was “inactive”; that for `O=C1CCCN1CCO` was “inactive”.

As to `CC(C)C(=O)C(C)C`, the result was inactive. As to `CCO[Si](C)(OCC)OCC`, the outcome was inactive. As for `O=C(c1ccc(O)cc1)c1ccc(O)cc1O`, the result was inactive. The same measure, in the same setting: the value for `C=CCOCC(O)CCl` (stereo unspecified) was “inactive”; that for `CN1C(=O)N(C)C(O)C1O` (stereo unspecified) was “inactive”; that for `C/C=C\C/C=C/CCCCCCCCOC(C)=O` was “inactive”. Consider `CCO[Si](CCCN=C=O)(OCC)OCC`, for which the outcome was inactive. Same read-out and setting: the value for `N#[N+]c1ccc2c(S(=O)(=O)[O-])cccc2c1O` was “inactive”; that for `CCCCCCCCc1ccc(Nc2ccc(CCCCCCCC)cc2)cc1` was “inactive”. In the case of `CCOC(=O)c1ccccc1C(=C1C=C(Br)C(=O)C(Br)=C1)c1cc(Br)c(O)c(Br)c1`, the AC50 was 15.5 µM (active) and 13.5 µM (active). In the case of `CCCCC(CC)COCC1CO1` (stereo unspecified), the result was inactive. Take `C=C[Si](OC(C)=O)(OC(C)=O)OC(C)=O`: the outcome was inactive. Regarding `CCOc1nc(F)cc2nc(S(=O)(=O)Nc3c(Cl)cccc3C(=O)OC)nn12`, the result was inactive. Consider `C=CC(=O)OCC(Br)CBr` (stereo unspecified), for which the AC50 was 26.6 µM (active).

For the origin of these results see PubChem BioAssay (EPA / NIEHS).
